The source of these data is PubChem BioAssay (Tox21).

Molecules are shown by their SMILES. Where “and” joins values, the source holds several entries; their conditions need not be identical. Equal entries are not always repeated. Inconclusive results are not listed. A structure can be active in one record and inactive in another. Calls of active or inactive are those of the source. Unless noted, calls follow the shape of the dose curve; as a rule, active = well fitted curve in the direction sought with a large enough effect in the repeat runs; inconclusive = weak or mixed curves; inactive = no such curve, though single readings can be large; an effect the other way counts as inactive or inconclusive.

The nature of test [1]: qHTS assay to identify small molecule antagonists of the glucocorticoid receptor (GR) signaling pathway - cell viability counter screen (AID 720693; also: nearly all actives have a fitted effect of over 55% in size). (qHTS replaces the single test concentration by a dilution series.)
Test [2] can be described thus: qHTS assay for identifying genotoxic compounds that show differential cytotoxicity against isogenic chicken DT40 cell lines with known DNA damage response pathways - wild type cell line (AID 743012). Also: nearly all actives have a fitted effect of over 60% in size. Also: potency is read from the fitted curve at half-maximal effect. In outline: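 First, wild type DT40 cells were plated at 300 per well and equilibrated about 0.5 h at 37 C/5% CO2. Next, compounds in DMSO were added and exposure lasted 40 h. Finally, CellTiter-Glo was added for 30 min at room temperature and luminescence recorded.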

A short description of test [3]: qHTS assay for identifying genotoxic compounds that show differential cytotoxicity against isogenic chicken DT40 cell lines with known DNA damage response pathways - Rev3 mutant cell line (AID 743014). Also: nearly all actives have a fitted effect of over 55% in size. Also: potency is read from the fitted curve at half-maximal effect.
A short description of test [4]: qHTS assay for identifying genotoxic compounds that show differential cytotoxicity against isogenic chicken DT40 cell lines with known DNA damage response pathways - Rad54/Ku70 mutant cell line (AID 743015). Also: nearly all actives have a fitted effect of over 60% in size. Also: potency is read from the fitted curve at half-maximal effect.
A short description of test [5]: qHTS assay to identify small molecule antagonists of the androgen receptor (AR) signaling pathway - cell viability counter screen (AID 743033; also: nearly all actives have a fitted effect of over 45% in size).
Test [6] can be described thus: qHTS assay to identify small molecule antagonists of the androgen receptor (AR) signaling pathway using the MDA cell line - cell viability counter screen (AID 743041; also: nearly all actives have a fitted effect of over 45% in size). In short, it runs like this: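 R1881-driven MDA-kb2 AR-luc cells, 3,000/well, were dosed with library compounds for 16 h; cell health came from CellTiter-Fluor fluorescence in the reporter wells.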
Test [7] in a line: qHTS assay to identify small molecule antagonists of the thyroid receptor (TR) signaling pathway - cell viability counter screen (AID 743064). Also: nearly all actives have a fitted effect of over 50% in size. Also: potency is read from the fitted curve at half-maximal effect. In outline:
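In rat pituitary GH3.TRE-Luc reporter cells co-exposed to compound and 1 nM T3 for 23.5 h, cytotoxicity was assessed with CellTiter-Fluor in the same wells, read by fluorescence.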

Test [8] relates to thyroid hormone receptor (rat, GH3 cells). Description: qHTS assay to identify small molecule agonists of the thyroid receptor (TR) signaling pathway (AID 743066; calls by dose curve).
Test [9] concerns the target Estrogen receptor (Homo sapiens) (UniProt P03372). Description: qHTS assay to identify small molecule antagonists of the estrogen receptor alpha (ER-alpha) signaling pathway (AID 743069; active = well fitted curve in the direction sought with a large enough effect in the signal ratio in the repeat runs, not every such curve was filed as active; the % refers to the signal ratio). In short, it runs like this:
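Compound effects are measured against 17beta-estradiol stimulation in HEK293 cells with a UAS-controlled beta-lactamase reporter for ER-alpha. Exposure lasts 18 hr at 37C; LiveBLAzer B/G FRET substrate follows for 2 hr at room temperature.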

The nature of test [10]: qHTS assay to identify small molecule antagonists of the estrogen receptor alpha (ER-alpha) signaling pathway - cell viability counter screen (AID 743074; calls by dose curve;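 also: HEK293 cells carrying ER-alpha-UAS-bla reporter stimulated with 17beta-estradiol; nearly all actives have a fitted effect of over 45% in size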).
Test [11] has as its target Estrogen receptor (Homo sapiens) (UniProt P03372). Description: qHTS assay to identify small molecule agonists of the estrogen receptor alpha (ER-alpha) signaling pathway (AID 743075; calls by dose curve).
For test [12] the target is unchanged. Description: qHTS assay to identify small molecule agonists of the estrogen receptor alpha (ER-alpha) signaling pathway using the BG1 cell line (AID 743079). Also: nearly all actives have a fitted effect of over 20% in size.
Test [13] can be described thus: qHTS assay to identify small molecule antagonists of the estrogen receptor alpha (ER-alpha) signaling pathway using the BG1 cell line (AID 743080; calls by dose curve;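 also: BG1 cells stimulated with 17beta-estradiol alongside compound; series mostly up to about 70 µM; nearly all actives have a fitted effect of over 25% in size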). In short, it runs like this:
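Seeding, 24 h rest, compound transfer from DMSO, 17beta-estradiol addition, 21.5 h incubation, CellTiter-Fluor (30 min, 37 C), then ONE-Glo (30 min, room temperature): this sequence was run on BG1-Luc-4E2 reporter cells.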

Test [14] in a line: qHTS assay to identify small molecule antagonists of the estrogen receptor alpha (ER-alpha) signaling pathway using the BG1 cell line - cell viability counter screen (AID 743081).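 Also: compound given together with 17beta-estradiol as the ER stimulus; nearly all actives have a fitted effect of over 45% in size.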 Also: potency is read from the fitted curve at half-maximal effect.
In the next test the target is Aromatase (Homo sapiens) (UniProt P11511). Description: qHTS assay to identify aromatase inhibitors (AID 743083). Also: series mostly up to about 70 µM; nearly all actives have a fitted effect of over 55% in size.
Test [15] in a line: qHTS assay to identify small molecule antagonists of the thyroid receptor (TR) signaling pathway (AID 743065). Also: series mostly up to about 70 µM; nearly all actives have a fitted effect of over 55% in size. In short, it runs like this:
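Antagonism measured as loss of luciferase signal in GH3 cells stably carrying a TRE-luciferase reporter, co-treated with compound and T3 (1 nM final) for 23.5 h at 37 C. Viability was read in the same well by CellTiter-Fluor.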

Test [16] deals with Androgen receptor (Homo sapiens) (UniProt P10275). Description: qHTS assay to identify small molecule antagonists of the androgen receptor (AR) signaling pathway (AID 743035; active = well fitted inhibition curve with a large enough effect in the signal ratio in the repeat runs, not every such curve was filed as active; the % refers to the signal ratio). In short, it runs like this:
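Beta-lactamase FRET read (2 h RT incubation with LiveBLAzer B/G) following 16 h of compound plus R1881 treatment of AR-UAS-bla HEK293 cells, which had been pre-incubated 4 h at 37C.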

For test [17] the target is unchanged. Description: qHTS assay to identify small molecule agonists of the androgen receptor (AR) signaling pathway (AID 743036; active = well fitted activation curve with a large enough effect in the signal ratio in the repeat runs, with a control signal flat, not every such curve was filed as active; the % refers to the signal ratio). In outline:
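Cell-based FRET reporter assay: HEK293 line with a UAS-beta-lactamase construct, compounds added in DMSO, 16 h exposure at 37C, then 2 h substrate step at room temperature and fluorescence intensity read.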

Test [18] shares this target. Description: qHTS assay to identify small molecule agonists of the androgen receptor (AR) signaling pathway using the MDA cell line (AID 743040; also: nearly all actives have a fitted effect of over 20% in size). In short, it runs like this:
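After a 5 h incubation at 37C and 0% CO2, MDA-kb2 reporter cells were dosed with compounds in DMSO and kept 16 h under the same conditions. Luciferase activity was then read as luminescence with ONE-Glo.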

Test [19] has the same target. Description: qHTS assay to identify small molecule antagonists of the androgen receptor (AR) signaling pathway using the MDA cell line (AID 743042; also: nearly all actives have a fitted effect of over 55% in size). In outline:
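Antagonist mode: compounds plus R1881 agonist added to MDA-kb2 AR-luc cells, incubated 16 h at 37C. Luciferase reporter luminescence quantified, with multiplexed CellTiter-Fluor readout for cell viability.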

Estrogen receptor (Homo sapiens), sequence (P03372 whole entry, looked up): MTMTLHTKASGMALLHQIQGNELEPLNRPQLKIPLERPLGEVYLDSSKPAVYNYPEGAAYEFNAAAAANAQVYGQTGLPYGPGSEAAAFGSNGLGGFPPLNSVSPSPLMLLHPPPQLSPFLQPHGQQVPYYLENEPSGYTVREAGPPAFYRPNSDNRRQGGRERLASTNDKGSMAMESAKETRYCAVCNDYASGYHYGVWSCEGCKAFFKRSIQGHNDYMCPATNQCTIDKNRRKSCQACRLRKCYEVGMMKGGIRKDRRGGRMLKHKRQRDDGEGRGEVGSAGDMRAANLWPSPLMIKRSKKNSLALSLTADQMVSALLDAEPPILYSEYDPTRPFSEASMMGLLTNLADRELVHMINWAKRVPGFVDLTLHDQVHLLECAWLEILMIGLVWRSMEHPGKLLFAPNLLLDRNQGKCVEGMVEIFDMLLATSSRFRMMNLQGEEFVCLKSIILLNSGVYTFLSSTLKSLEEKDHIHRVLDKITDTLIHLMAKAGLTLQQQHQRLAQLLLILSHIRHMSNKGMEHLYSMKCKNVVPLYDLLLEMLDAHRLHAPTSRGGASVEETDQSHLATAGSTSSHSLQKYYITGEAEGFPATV
Androgen receptor (Homo sapiens), sequence (P10275 whole entry, looked up): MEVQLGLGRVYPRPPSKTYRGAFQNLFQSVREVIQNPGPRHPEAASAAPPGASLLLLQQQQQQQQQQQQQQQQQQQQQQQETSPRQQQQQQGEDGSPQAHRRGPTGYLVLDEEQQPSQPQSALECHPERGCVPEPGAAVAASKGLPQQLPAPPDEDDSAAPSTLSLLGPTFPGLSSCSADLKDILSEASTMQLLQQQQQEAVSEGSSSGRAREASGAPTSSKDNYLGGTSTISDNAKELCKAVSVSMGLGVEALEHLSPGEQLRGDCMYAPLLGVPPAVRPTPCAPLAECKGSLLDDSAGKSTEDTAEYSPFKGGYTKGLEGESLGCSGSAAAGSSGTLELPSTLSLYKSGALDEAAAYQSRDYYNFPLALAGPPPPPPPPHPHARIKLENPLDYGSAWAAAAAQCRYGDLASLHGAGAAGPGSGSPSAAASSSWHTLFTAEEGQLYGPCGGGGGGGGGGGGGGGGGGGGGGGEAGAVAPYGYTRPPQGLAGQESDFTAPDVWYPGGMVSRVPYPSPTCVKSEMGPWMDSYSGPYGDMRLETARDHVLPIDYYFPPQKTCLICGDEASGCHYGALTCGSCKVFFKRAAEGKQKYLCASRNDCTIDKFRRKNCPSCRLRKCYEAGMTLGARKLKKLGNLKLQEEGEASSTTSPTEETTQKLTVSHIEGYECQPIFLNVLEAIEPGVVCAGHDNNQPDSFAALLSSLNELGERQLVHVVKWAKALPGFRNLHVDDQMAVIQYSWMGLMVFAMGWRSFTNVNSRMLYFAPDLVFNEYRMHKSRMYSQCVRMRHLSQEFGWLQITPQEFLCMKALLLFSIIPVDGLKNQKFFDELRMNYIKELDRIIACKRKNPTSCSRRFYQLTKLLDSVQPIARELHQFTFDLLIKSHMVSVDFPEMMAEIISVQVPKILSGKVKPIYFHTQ
Aromatase (Homo sapiens), sequence (P11511 whole entry, looked up): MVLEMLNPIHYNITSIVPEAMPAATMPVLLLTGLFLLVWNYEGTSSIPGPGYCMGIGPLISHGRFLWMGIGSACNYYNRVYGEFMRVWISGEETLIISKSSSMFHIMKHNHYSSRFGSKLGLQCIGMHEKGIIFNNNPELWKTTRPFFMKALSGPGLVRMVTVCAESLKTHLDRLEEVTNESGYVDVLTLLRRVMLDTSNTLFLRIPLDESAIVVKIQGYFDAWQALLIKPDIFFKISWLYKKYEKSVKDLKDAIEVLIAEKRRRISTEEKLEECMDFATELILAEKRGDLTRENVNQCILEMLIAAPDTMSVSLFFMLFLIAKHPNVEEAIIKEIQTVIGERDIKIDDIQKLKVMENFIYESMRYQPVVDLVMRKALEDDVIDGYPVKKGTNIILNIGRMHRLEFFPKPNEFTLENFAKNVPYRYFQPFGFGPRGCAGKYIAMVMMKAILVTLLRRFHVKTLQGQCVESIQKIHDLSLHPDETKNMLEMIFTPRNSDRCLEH

In the case of `COCC(=O)O`, the Potency entry in test [1], in test [2], in [3], in [4], in test [5] and in test [6] was “inactive” throughout. In addition, the Potency result in test [7], in [9], in test [10], in test [11], in test [12] and in test [13] was “inactive” each time. In addition, the Potency result (in test [14]; in the test with Aromatase (Homo sapiens)) was “inactive” throughout. Further, the outcome in test [8] was inactive.

For the compound `NS(=O)(=O)c1cc2c(cc1Cl)NC=NS2(=O)=O`, the Potency result in [1], in test [2], in [3], in test [5], in [6] and in test [7] was “inactive” each time. Moreover, the Potency result in test [15], in test [9], in test [11], in test [12], in [13] and in [14] was “inactive” throughout. The Potency result in the test with Aromatase (Homo sapiens) is “inactive”. Besides, the call in test [8] was inactive.

`CC(C)(CO)COC(=O)C(C)(C)CO`: the Potency result in test [1], in test [2], in test [3], in test [5], in [6] and in test [7] was “inactive” in each case. For the same compound, the Potency result in test [15], in [9], in test [10], in [11], in test [12] and in test [13] was “inactive” in each case. The Potency result (in test [14]; with Aromatase (Homo sapiens)) was “inactive” throughout. The result in test [16], in test [17], in [18], in test [19] and in [8] was inactive.

As to `CC1(C)CC(N=C=O)CC(C)(CN=C=O)C1` (configuration not stated), the Potency entry in test [1], in test [2], in [3], in [5], in [6] and in [7] was “inactive” in each case. Besides, the Potency entry in test [15], in test [9], in [10], in test [11], in test [12] and in test [13] was “inactive” in each case. For the same compound, the Potency result (in test [14]; in the test with Aromatase (Homo sapiens)) was “inactive” in each case. The compound was called inactive in test [8].

As to `NC(=O)/N=N/C(N)=O`, the Potency result in [1], in [2], in test [3], in test [5], in test [6] and in test [7] was “inactive” throughout. The Potency entry in test [15], in test [9], in test [11], in [12], in [13] and in test [14] was “inactive” each time. The Potency result with Aromatase (Homo sapiens) was “inactive”. The result in [8] was inactive.

As for `OCC1CCCO1` (configuration not stated), the Potency result in test [1], in test [2], in test [3], in test [5], in test [6] and in test [7] was “inactive” in each case. The Potency result in [9], in test [10], in test [11], in test [12], in test [13] and in test [14] was “inactive” each time. The Potency result with Aromatase (Homo sapiens) was “inactive”. In addition, the outcome in test [17], in test [18] and in [19] was inactive.

Turning to `Cn1c([N+](=O)[O-])cnc1COC(N)=O`, the Potency entry in test [1], in [2], in test [3], in test [4], in test [5] and in test [6] was “inactive” in each case. Further, the Potency entry in test [7], in test [9], in [10], in test [11], in test [12] and in [13] was “inactive” in each case. Also, the Potency result (in test [14]; with Aromatase (Homo sapiens)) was “inactive” in each case. Further, the compound was classed as inactive in test [8].

For the compound `O=[N+]([O-])c1cccc(Cl)c1`, the Potency entry in test [1], in test [2], in test [3], in [5], in test [6] and in test [7] was “inactive” throughout. In addition, the Potency result in test [15], in test [9], in test [10], in [11], in test [12] and in [13] was “inactive” each time. Further, the Potency result (in [14]; with Aromatase (Homo sapiens)) was “inactive” throughout. Moreover, the compound was called inactive in test [8].

With `CCOC(=O)/C=C\C(=O)OCC`, the Potency result in test [1], in [2], in test [3], in test [4], in test [5] and in [6] was “inactive” throughout. Also, the Potency entry in [7], in test [9], in test [10], in test [11], in [12] and in test [13] was “inactive” in each case. The Potency entry (in test [14]; with Aromatase (Homo sapiens)) was “inactive” throughout.

In the case of `OCCOCCOCCOCCO`, the Potency entry in test [1], in test [2], in test [3], in [5], in test [6] and in test [7] was “inactive” each time. The Potency entry in [15], in test [9], in [10], in test [11], in [12] and in [13] was “inactive” throughout. Further, the Potency result (in test [14]; with Aromatase (Homo sapiens)) was “inactive” in each case. Besides, in [8], the outcome was inactive.

Regarding `O=C1N=C(O)CN1/N=C/c1ccc(-c2ccc([N+](=O)[O-])cc2)o1`, the Potency entry (in test [1]; in test [5]; in [10]; with Aromatase (Homo sapiens)) was “inactive” throughout. The Potency in test [2] is 61.1 µM (active); in test [3], “inactive and 68.6 µM (active)”; in [4], 26.6 µM (active) and 27.3 µM (active); in test [7] it was 15 µM (active) and 30.6 µM (active); in test [14] it was 48.6 µM (active). Also, the outcome in [8] was inactive.
